Shown are actives, neighbours in structure and some others; about 12% of the full set was active somewhere.
Sfp inh: Sfp phosphopantetheinyl transferase inhibition. Q9F4F7. Biochemical Sfp PPTase activity, qHTS. Potency, µM, without a hit: largest response in the series, negative = inhibition, hits mostly inhibitors. hit rate 3.5% among 310,000. AID 1490;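 note: the enzyme is Sfp with the accession as filed and its product quenches rhodamine fluorescence; 0% = enzyme reaction without inhibitor and -100% = no enzyme wells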
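Buffer: 50 mM Hepes-Na pH 7.6, 10 mM MgCl2, 0.01% Nonidet P-40, 0.01% BSA. Enzyme 15 nM, pre-exposed to compound 15 min; substrates then added and fluorescence change tracked over 30 min.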
JMJD2A Tudor: inhibitors of human JMJD2A Tudor domain; Potency, µM (series often up to 114 µM), for inactives: at the top dose activity change, negative = inhibition, hits mostly inhibitors; hit rate 4.4% among 390,000; AlphaScreen JMJD2A-Tudor / H3K4me3 peptide binding; note: % is set by controls: 0 for no effect and ±100 for the full control effect; nearly all actives have a fitted effect of over 50% in size
G9a block: blocks human histone lysine methyltransferase G9a; Q96KQ7; G9a H3K9 monomethylation, AlphaScreen, 2 h; Potency, µM (series often up to 102 µM), inactives show top-dose activity, negative = inhibition, usual class: inhibitors; hit rate 8.8% among 350,000; note: % is set by controls: 0 for no effect and ±100 for the full control effect; nearly all actives have a fitted effect of over 75% in size
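Chemiluminescent proximity detection of H3K9 monomethylation, read after 10 min bead incubation in the dark. Reaction: 20 nM G9a, 500 nM biotin-H3K9 peptide, 20 uM SAM cofactor, 2 h, room temperature, following 15 min enzyme-compound preincubation.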
L3MBTL1 block: blocks human L3MBTL1 | Q9Y468 | AlphaScreen L3MBTL1–H3K9me1 peptide binding | Potency, µM (highest dose often 57.1 µM), without a hit: at the highest dose activity, negative = inhibition, most hits filed as inhibitors | hit rate 0.66% among 230,000 | AID 485360; note: % is set by controls: 0 for no effect and ±100 for the full control effect; nearly all actives have a fitted effect of over 60% in size
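Displacement of a biotinylated histone H3(1-15) peptide monomethylated at Lys9 (75 nM) from L3MBTL1 (50 nM) was measured by AlphaScreen after a 30 min room-temperature compound incubation; cefsulodin titration served as intraplate control.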
HP1b chromo inh: inhibitors of HP1-beta chromodomain binding to methylated histone tails; AlphaScreen HP1-beta / biotin-H3K9me3 peptide binding; Potency, µM (highest dose often 114 µM), for the others: at the highest dose activity change, negative = inhibition, hits mostly inhibitors; hit rate 0.56% among 390,000; note: nearly all actives have a fitted effect of over 70% in size
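AlphaScreen: HP1-beta (50 nM) preformed 30 min with biotin-H3(1-18)K9me3 peptide (50 nM) in PBS pH 7.4, 0.01% Tween-20. Compound added for 30 min at RT, then streptavidin donor/nickel chelate acceptor beads (10 ug/mL) for 30 min.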
BAZ2B block: blocks human BAZ2B. hit rate 4.4% among 360,000. Potency, µM (doses to about 114 µM), inactives show top-dose activity change, negative = inhibition, most hits filed as inhibitors. Q9UIF8. AID 504333. AlphaScreen BAZ2B-H3K14Ac peptide displacement; note: % is set by controls: 0 for no effect and ±100 for the full control effect; nearly all actives have a fitted effect of over 60% in size
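BAZ2B (50 nM) with biotin-H3(5-23)K14Ac peptide (50 nM) in PBS pH 7.4, 0.01% Tween-20, preformed 30 min, then compound 30 min at room temperature; top concentration 110uM. AlphaScreen streptavidin donor/nickel chelate acceptor beads (10 ug/mL final), 20 min dark, signal read.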
The depositor's hits bear a star; ? = inconclusive; / = not tested or not shown; [ ] = another dose, or the depositor's remark. Calls come from the whole dose curve; as a rule, active = well fitted curve in the direction sought with a large enough effect; inconclusive = small, poorly fitted or top-dose-only effect, or another doubt; inactive = no such curve, though single readings can be large; an effect the other way counts as inactive or inconclusive. Potency is the fitted concentration of half-maximal effect.

SMILES | Sfp inh | JMJD2A Tudor | G9a block | L3MBTL1 block | HP1b chromo inh | BAZ2B block
CC(C)(C)c1ccc(C(=O)NCC(=O)OC(C(=O)Nc2cc(C(F)(F)F)ccc2Cl)c2ccccc2)cc1 (stereo not given) | / | -21% | / | / | / | /
CCOc1cc(/C=N/n2c(COc3ccccc3)n[nH]c2=S)ccc1O | -12% | ? | 4.5µM* | / | 24% | -17%
CCOc1ccc(-c2nc(CSCC(=O)NCc3ccc(Cl)cc3)c(C)o2)cc1 | / | -27% | -13%[59 µM] | / | -2% | -7%
COc1cc(/C=C2\SC(=S)N(NC(=O)c3ccc(O)cc3)C2=O)ccc1O | 5% | ? | -47%[12.7 µM] | / | 56µM* | 40µM*
COc1ccccc1N1C(=O)C(=O)N(C)C1=O | / | -5% | / | / | -17% | /
O=[N+]([O-])c1cccc(S(=O)(=O)N2CCN(S(=O)(=O)c3ccc4c(c3)OCCO4)CC2)c1 | / | -18% | / | / | / | /
COc1ccc(C2C(=O)N(C3CCC(C)CC3)CC(=O)N2C2CCCC2)cc1OC (stereo not given) | / | -3% | 9%[59 µM] | / | 48% | -2%
Cc1ccc(N=Cc2sc(O)c3ccccc23)c(C)c1 | 22µM* | -6% | 8.9µM* | -3% | -4% | 14%
C[C@@H]1O[C@@H](OC[C@@H]2O[C@H](Oc3c(-c4ccc(O)cc4)oc4cc(O)cc(O)c4c3=O)[C@@H](O)[C@H](O)[C@H]2O)[C@H](O)[C@H](O)[C@H]1O | / | -22% | / | 6% | 21% | /
CCOC(=O)c1cnc(-n2nc(C)cc2C)nc1Nc1ccccc1OC | 12% | / | -22% | -8% | / | ?
O=C(CN1CCN(c2ccccn2)CC1)N1c2ccccc2Sc2ccc(C(F)(F)F)cc21 | ? | 2µM* | ? | -15% | 16µM* | 22µM*
COc1ccccc1CN(Cc1cc2cc(C)cc(C)c2[nH]c1=O)Cc1nnnn1CC1CCCO1 (stereo not given) | -3% | -20% | 6%[12.7 µM] | -4% | 21% | -2%
COc1ccccc1C(=O)NCCNC(=O)c1ccco1 | 7% | 25µM* | -7%[59 µM] | 25% | ? | 1%
COc1ccc(N=C2NC(=O)/C(=C/C=C/c3ccccc3)S2)cc1 | 1% | -10% | / | / | 13% | -14%
CCN(C(=O)CSc1nc2cc(S(=O)(=O)N(CC)CC)ccc2o1)C1CCS(=O)(=O)C1 (stereo not given) | 18µM* | -1% | / | / | ? | -21%
Cc1nc(SCC(=O)Nc2nc3ccccc3s2)n[nH]1 | 4% | -8% | 79µM* | / | 33% | -1%
COc1ccc(CCC(=O)N2CCN(S(=O)(=O)c3cccs3)CC2)cc1 | / | -17% | 45µM* | -2% | 14% | 2%
Cc1ccc(C(=O)O/N=C/c2ccc(N(C)C)cc2)cc1 | 17% | -8% | / | 12% | 44% | 7%
Cc1ccc(Nc2c(-c3ccc(N(C)C)cc3)nc3ccccn23)cc1 | / | 7.9µM* | ? | / | ? | -20%
NCCCC(N)CC(=O)NCC1NC(=O)C(CO)NC(=O)C(N)CNC(=O)C(C2CCN=C(N)N2)NC(=O)/C(=C/NC(N)=O)NC1=O (stereo not given) | 1% | / | -47%[2.33 µM] | / | / | /
CCCC(C)c1nnc(NC(=O)C2CC(=O)N(CCc3ccc(F)cc3)C2)s1 (stereo not given) | 28µM* | ? | 7.9µM* | / | ? | -18%
CCOc1cc(N2CCOCC2)c(OCC)cc1NC(=O)COC(=O)c1ccccc1OC(F)F | / | -17% | 0% | 3% | 10% | -9%
COc1cccc(-n2c(COc3ccccc3C)nnc2SCC(=O)O)c1 | 2% | -12% | 45µM* | 0% | 24% | -5%
CCOc1ccc(S(=O)(=O)Nc2cccc(-c3ccc(N4CCCC4)nn3)c2)cc1 | / | -23% | ? | / | ? | -7%
Cc1ccc(/C=N\NC(=O)CNC(=O)C23CC4CC(CC(C4)C2)C3)o1 | 56µM* | -22% | -5%[12.7 µM] | / | 9% | -5%
SMILES | Sfp inh | JMJD2A Tudor | G9a block | L3MBTL1 block | HP1b chromo inh | BAZ2B block
CCOC(=O)c1cc2c(=O)n3cccc(C)c3nc2n(Cc2ccco2)c1=NC(=O)c1cccnc1 | 25µM* | ? | 8%[12.7 µM] | -10%[11.4 µM] | 15% | 79µM*
CCC(Nc1ccc(-c2nc(-c3cccnc3)no2)cc1[N+](=O)[O-])c1ccccc1 (stereo not given) | / | -2% | -31%[59 µM] | / | 36% | 0%
O=C(O)c1cc(-c2cccs2)nn1-c1cccc(Cl)c1 | 89µM* | -16% | -28% | -18% | 3% | -17%
O=C(Nc1nc2n(n1)C(c1ccccc1)C=C(c1ccc(Cl)cc1)N2)c1ccco1 (stereo not given) | / | ? | ? | / | 11% | 79µM*
O=[S+]([O-])(c1ccc2c(c1)OCCO2)N1CCN([S+](=O)([O-])c2c(O)cc(F)cc2F)CC1 | / | -11% | / | / | / | /
O=c1c2c3n(c(=S)nc2[nH]n1-c1ccccc1)CCCCC3 | -11% | -14% | 50µM* | / | 17% | ?
